Data: the supplement of paper PMC10121225
Counter-ions that a name gives are not always drawn.

System: hN + hpA co-culture (H1 iNGN2 human neurons + human primary astrocytes)
Experiment: presynaptic density (SYNAPSIN1 puncta per MAP2 neurite area), Z-score vs DMSO controls; higher = more presynaptic puncta (synapse-promoting)
Details: 3 µM; 72 h
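Further: immunostained co-cultures imaged by high-content microscopy, Z-score per plate against mean and SD of 0.1% DMSO wells, compounds added on differentiation day 18, analysed day 21.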

SMILES	presynaptic density (Z-score)
CC(NC(=O)c1ccccc1N=Cc1c(O)ccc2ccccc12)c1ccccc1 (centres undefined)	0.165
CC(C)c1c(C(=O)Nc2ccccc2)c(-c2ccccc2)c(-c2ccc(F)cc2)n1CC[C@@H](O)C[C@@H](O)CC(=O)O	-2.01
N#CC(=C(N)Sc1ccccc1N)C(C#N)=C(N)Sc1ccccc1N [1,4-Diamino-2,3-dicyano-1,4-bis[2-aminophenylthio]butadiene]	-0.048
COc1cc2ncnc(Nc3ccc(Cl)cc3F)c2cc1OC	-0.982
NC(=O)c1ccc(-c2nc(-c3ccc4c(c3)OCO4)c(-c3ccccn3)[nH]2)cc1	0.232
CCOC(=O)C1=C(C)NC(C)=C(C(=O)OC)C1c1cccc(Cl)c1Cl (centres undefined) [Felodipine]	-1.18
COc1ccc(-c2nc3cc(C4=NNC(=O)CC4C)ccc3[nH]2)cc1 (centres undefined) [Pimobendan]	-0.704
NC1(Cc2ccc(Cl)cc2)CCN(c2ncnc3[nH]ccc23)CC1	-0.622
Cc1ccc(C(=O)N(CCCN)[C@@H](c2oc3cc(Cl)ccc3c(=O)c2Cc2ccccc2)C(C)C)cc1	-3.49
COC1CC2CCC(C)C(O)(O2)C(=O)C(=O)N2CCCCC2C(=O)OC(C(C)CC2CCC(OP(C)(C)=O)C(OC)C2)CC(=O)C(C)C=C(C)C(O)C(OC)C(=O)C(C)CC(C)C=CC=CC=C1C (centres undefined) [Ridaforolimus (Deforolimus]	0.509
O=S(=O)(NCCNCC=Cc1ccc(Br)cc1)c1cccc2cnccc12	-0.0684
CN1C(=O)C(Cc2c[nH]c3ccccc23)NC1=S (centres undefined) [5-(1H-Indol-3-ylmethyl)-3-methyl-2-thioxo-4-imidazolidinone]	-0.458
CC(C)c1onc(-c2c(Cl)cccc2Cl)c1COc1ccc(/C=C/c2cccc(C(=O)O)c2)c(Cl)c1	-0.576
C[C@@H](Oc1cc(-n2cnc3ccc(CN4CCN(C)CC4)cc32)sc1C(N)=O)c1ccccc1C(F)(F)F	-1.83
COc1ccc2cc(-c3nc(-c4ccc([S+](C)[O-])cc4)[nH]c3-c3ccncc3)ccc2c1 (centres undefined) [Tie2 kinase inhibitor]	-0.787
COc1ccccc1N1CCN(CC(O)COc2cccc3ccccc23)CC1 (centres undefined)	-0.464
NCc1c[nH]c(=S)n1C1CCc2c(F)cc(F)cc2C1 [(R)-Nepicastat HCl]	0.738
CCCC(C)NC(=O)c1ccc(Cl)c(Cl)c1 (centres undefined)	-0.211
CC(C)(C)n1nc(-c2ccc(Cl)cc2)c2c(N)ncnc21	0.793
CCCN[C@H]1CCc2nc(N)sc2C1 [Pramipexole]	0.794

SMILES	presynaptic density (Z-score)
COc1ccccc1OCCNCC(O)COc1cccc2[nH]c3ccccc3c12 (centres undefined)	-1.2
COc1ccc(CNCc2cccc3ccccc23)cc1	-1.02
NC(=O)c1ccc(I)c([N+](=O)[O-])c1	-1.09
CCOC(=O)C1=C(COCCN)NC(C)=C(C(=O)OC)C1c1ccccc1Cl (centres undefined)	-1.97
Cc1cnc(NC(=O)Nc2cc(Br)c(C)cc2OC[C@@H]2CNCCO2)cn1	-0.602
COc1ccc(-n2nc(C(N)=O)c3c2C(=O)N(c2ccc(N4CCCCC4=O)cc2)CC3)cc1 [Apixaban]	0.0881
Cc1cc(NC(=O)Nc2ccc(N(C)C)cc2)c2cc(F)cc(F)c2n1	0.301
COc1cc2nc(N3CCN(C(=O)C4COc5ccccc5O4)CC3)nc(N)c2cc1OC (centres undefined) [Doxazosin mesylate]	0.0192
Cc1ccc2c(=O)c3cccc(CC(=O)O)c3oc2c1C [DMXAA (Vadimezan)]	-1.15
C#Cc1cccc(Nc2ncnc3cc4c(cc23)OCCOCCOCCO4)c1 [Icotinib]	-0.0135
C[C@@H](c1ncncc1F)[C@](O)(Cn1cncn1)c1ccc(F)cc1F	0.265
C[C@]12CC[C@@H]3c4ccc(O)cc4C[C@@H](CCCCCCCCC[S+]([O-])CCCC(F)(F)C(F)(F)F)[C@H]3[C@@H]1CC[C@@H]2O (some centres undefined) [Fulvestrant]	-0.41
Nc1nc(OCc2cc(Br)cs2)c2[nH]cnc2n1 [Lomeguatrib]	-0.621
Nc1ccc(C(=O)O)c(O)c1 [Sodium 4-Aminosalicylate]	0.294
COc1ccccc1Oc1c(NS(=O)(=O)c2ccc(C(C)(C)C)cc2)nc(-c2ncccn2)nc1OCCO [Bosentan Hydrate]	0.531
C[C@]12C=CC(=O)N[C@@H]1CC[C@@H]1[C@@H]2CC[C@]2(C)[C@@H](C(=O)Nc3cc(C(F)(F)F)ccc3C(F)(F)F)CC[C@@H]12 [Dutasteride]	-1.23
C=CCc1cccc(C=NNC(=O)CN2CCN(Cc3ccccc3)CC2)c1O	-1.87
CCn1c(-c2nonc2N)nc2c(C#CC(C)(C)O)ncc(OC[C@H]3CCCNC3)c21	-0.664
CC(C)OC(=O)OCOP(=O)(CO[C@H](C)Cn1cnc2c(N)ncnc21)OCOC(=O)OC(C)C [Tenofovir Disoproxil Fumarate]	0.611
